Counter-ions that a name gives are not always drawn.
What follows are compounds tested on Vero E6 infected with SARS-CoV-2 (assay: morphology score (similarity to uninfected cells); higher = more like uninfected cells). Conditions: 24 h.

Compound	morphology score
O=C1NC(c2cccc([N+](=O)[O-])c2)=CCN1c1ccccc1O [icilin] (10 µM)	0.0675
Cc1onc(-c2c(Cl)cccc2Cl)c1C(=O)N[C@@H]1C(=O)N2[C@@H]1SC(C)(C)[C@@H]2C(=O)O [dicloxacillin] (10 µM)	0.0315
C[C@@H](N)Cc1c[nH]c2ccc(O)cc12 [alpha-methylserotonin] (10 µM)	0.251
Cc1cc(NC(=O)Nc2ccc(N(C)C)cc2)c2cc(F)cc(F)c2n1 (10 µM)	0.204
NC(=O)N1CCC(CC(=O)N2CCC([C@H]3c4ncc(Br)cc4CCc4cc(Cl)cc(Br)c43)CC2)CC1 [lonafarnib] (10 µM)	0.736
O=C(N[C@@H]1Cc2ccccc2N(C[C@@H](O)CO)C1=O)c1cc2cc(Cl)sc2[nH]1 (10 µM)	-0.155
COc1cccc(N2CCN(C3=Nc4c(F)cccc4[C@H](CC(=O)O)N3c3cc(C(F)(F)F)ccc3OC)CC2)c1 [letermovir] (10 µM)	-0.0548
Cn1c(NC[C@@H](N)Cc2ccccc2)nc(-c2ccncc2)c(-c2ccc3ccccc3c2)c1=O (10 µM)	0.653
CCN(CCO)CCCOc1ccc2c(Nc3cc(CC(=O)Nc4cccc(F)c4)[nH]n3)ncnc2c1 [barasertib-HQPA] (10 µM)	0.0875
CC(=O)N[C@H]1[C@H]([C@H](O)[C@H](O)CO)OC(O)(C(=O)O)C[C@@H]1O (mixture of isomers) [aceneuramic-acid] (10 µM)	0.0132
Cc1oc(=O)oc1CN1CCN(c2cc3c(cc2F)c(=O)c(C(=O)O)c2n3C(C)S2)CC1 (stereo not given) [prulifloxacin] (10 µM)	0.197
Oc1ccc(Cl)cc1 [parachlorophenol] (10 µM)	0.063
CC[C@@H](C)Nc1cc(C(=O)N[C@H]2C[C@H]3CC[C@@H](C2)N3c2ccc(C(=O)C3CC3)cn2)c(C)cc1C(N)=O (10 µM)	0.188
CC(C)CN(C[C@@H](O)[C@H](Cc1ccccc1)NC(=O)O[C@H]1CCOC1)S(=O)(=O)c1ccc(N)cc1 [amprenavir] (10 µM)	0.0911
COC(=O)N[C@H](C(=O)N1CC2(CC2)C[C@H]1c1nc(-c2ccc3c(c2)C(F)(F)c2cc(-c4ccc5[nH]c([C@@H]6[C@H]7CC[C@H](C7)N6C(=O)[C@@H](NC(=O)OC)C(C)C)nc5c4)ccc2-3)c[nH]1)C(C)C [ledipasvir] (10 µM)	0.191
COc1ccc(Cl)cc1C(=O)NCCc1ccc(C(=O)O)cc1 [meglitinide] (10 µM)	0.13
C=CCSCC1Nc2cc(Cl)c(S(N)(=O)=O)cc2S(=O)(=O)N1 (stereo not given) [althiazide] (10 µM)	-0.00232
Cc1cc(-c2ccccc2)nnc1NCCN1CCOCC1 [minaprine] (10 µM)	0.145
NC[C@H]1O[C@H](O[C@H]2[C@H](O)[C@@H](O[C@H]3O[C@H](CO)[C@@H](O)[C@H](N)[C@H]3O)[C@H](N)C[C@@H]2N)[C@H](N)[C@@H](O)[C@@H]1O [bekanamycin] (10 µM)	0.0989
O=C(Nc1ccccc1)c1cc([N+](=O)[O-])ccc1Cl (10 µM)	0.103

Compound	morphology score
O=C1COc2nccc(-c3ccccc3F)c2CN1Cc1cc(C(F)(F)F)cc(C(F)(F)F)c1 (10 µM)	-0.194
CSc1ccc(C(=O)N[C@@H]2CCCC[C@@H]2NC(=O)CNC(=O)c2cc(C(F)(F)F)ccc2NC(=O)NC(C)C)cc1 (10 µM)	0.07
CC(C)C[C@H](NC(=O)CNC(=O)c1cc(Cl)ccc1Cl)B1OC(=O)C(CC(=O)O)(CC(=O)O)O1 [ixazomib-citrate] (0.833333 µM)	0.101
CC(C)C[C@@H](C(=O)N[C@H](C(=O)OC1CCCC1)c1ccccc1)[C@H](O)C(=O)NO [tosedostat] (10 µM)	0.243
CCC[C@H](Nc1nc(-c2ccc(NC(=O)NCC)c(OC)c2)ncc1C)c1cccnc1 (10 µM)	-0.29
CC[C@@]1(O)C(=O)OCc2c1cc1n(c2=O)Cc2cc3c(CN(C)C)c(O)ccc3nc2-1 [topotecan] (10 µM)	0.0619
CCSC(=N)N [EIT-hydrobromide] (10 µM)	-0.0504
Cc1cc(C(=O)Nc2cccc(C(=O)Nc3cccc(C(F)(F)F)c3)c2)on1 (10 µM)	-0.209
C[C@@H](N[C@H]1CCCC[C@@H]1NC(=O)c1ccc(Cl)cc1)c1cccc2ccccc12 [Calhex-231] (10 µM)	0.134
COc1cc(C(=O)NCCCCCC(=O)O)cc(OC)c1OC [capobenic-acid] (10 µM)	0.0878
COc1cc2nccc(Oc3ccc(NC(=O)NC4CC4)c(Cl)c3)c2cc1C(N)=O [lenvatinib] (10 µM)	0.239
C[C@H]1CO[C@@H]2Cn3cc(C(=O)NCc4ccc(F)cc4F)c(=O)c(O)c3C(=O)N12 (10 µM)	-0.00851
N=C1CCCN1Cc1[nH]c(=O)[nH]c(=O)c1Cl [tipiracil] (10 µM)	-0.0802
COc1ccc(-c2cc(=O)c3c(O)cc(O)cc3o2)cc1O [diosmetin] (10 µM)	0.205
CCn1cc(C(=O)O)c(=O)c2cc(F)c(N3CCNC(C)C3)c(F)c21 (stereo not given) [lomefloxacin] (10 µM)	0.0917
N#Cc1ccc2[nH]cc(CCCCN3CCN(c4ccc5oc(C(N)=O)cc5c4)CC3)c2c1 [vilazodone] (0.833333 µM)	0.0471
Cc1cc(SCc2sc(-c3ccc(C(F)(F)F)cc3)nc2C)ccc1OCC(=O)O (10 µM)	0.0978
C[C@H]1[C@H](OC(=O)CCC(=O)O)O[C@@H]2O[C@@]3(C)CC[C@H]4[C@H](C)CC[C@@H]1[C@@]24OO3 [artesunate] (0.833333 µM)	0.157
CCc1cc(C(N)=S)ccn1 [ethionamide] (10 µM)	0.155
COc1ccc(N(C(=O)Oc2c(C)cccc2C)c2ccnc(Nc3ccc(N4CCN(C)CC4)cc3)n2)c(OC)c1 (10 µM)	0.0671
